In PubChem BioAssay (Tox21) one finds Potency data, which are given here for 23 molecules.

Assay [1] is described as follows: A CellTox Green Cytotoxicity Assay to monitor cytotoxicity in HEK293 cells - 32 hour (AID 1224881). Note: nearly all actives have a fitted effect of over 40% in size. Note: potency is the fitted concentration of half-maximal effect. Put shortly: (§1)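 Cytotoxicity was tracked continuously in HEK293 cells by a DNA-binding dye excluded from viable cells. Compounds were transferred in DMSO 5 h after seeding; fluorescence was recorded at intervals up to 40 h.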
The nature of assay [2]: A CellTox Green Cytotoxicity Assay to monitor cytotoxicity in HepG2 cells - 0 hour (AID 1224882). Note: nearly all actives have a fitted effect of over 35% in size. Put shortly: (§2)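 Real-time, homogeneous cytotoxicity readout: dead-cell DNA staining by CellTox Green in HepG2 monolayers, fluorescence measured at timed intervals up to 40 h of continuous compound exposure.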
Assay [3] can be described thus: A CellTox Green Cytotoxicity Assay to monitor cytotoxicity in HepG2 cells - 32 hour (AID 1224883). Note: nearly all actives have a fitted effect of over 50% in size. Note: potency is the fitted concentration of half-maximal effect. In short, it runs like this: as §2
Assay [4] is described as follows: A CellTox Green Cytotoxicity Assay to monitor cytotoxicity in HEK293 cells - 8 hour (AID 1224884). Note: nearly all actives have a fitted effect of over 35% in size. Note: potency is the fitted concentration of half-maximal effect. In short, it runs like this:
as §1

Assay [5] can be described thus: qHTS RealTime-Glo MT Cell Viability Assay in HepG2 cells - 16 hour (AID 1224885). Note: nearly all actives have a fitted effect of over 50% in size. Note: potency is the fitted concentration of half-maximal effect. In short, it runs like this: (§3)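 Compound treatment began 5 h after plating HepG2 cells (600/well) with NanoLuc luciferase and prosubstrate. Plates stayed at 37 C for 40 h; luminescence was captured at six time points, 0 h through 40 h.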
Assay [6] in a line: qHTS RealTime-Glo MT Cell Viability Assay in HEK293 cells - 24 hour (AID 1224886). Note: nearly all actives have a fitted effect of over 50% in size. Note: potency is the fitted concentration of half-maximal effect. Put shortly: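 Quantitative high-throughput screen of the Tox21 10K library in HEK293: cells and RealTime-Glo reagents plated together, compound added at 5 h, luminescence monitored through 40 h at 37 C.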
(In general: Quantitative high-throughput screening tests each substance at several concentrations.)

The nature of assay [7]: qHTS RealTime-Glo MT Cell Viability Assay in HEK293 cells - 8 hour (AID 1224887). Note: nearly all actives have a fitted effect of over 50% in size. Note: potency is the fitted concentration of half-maximal effect. Put shortly:
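Nonlytic bioluminescent viability monitoring. HEK293 at 600 cells/well with reagent; 5 h settle; compound transfer by pintool; plates held at 37 C and read at set time points.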

A short description of assay [8]: A CellTox Green Cytotoxicity Assay to monitor cytotoxicity in HEK293 cells - 16 hour (AID 1224888). Note: nearly all actives have a fitted effect of over 35% in size. Note: potency is the fitted concentration of half-maximal effect. Put shortly:
as §1

Assay [9] in a line: qHTS RealTime-Glo MT Cell Viability Assay in HepG2 cells - 0 hour (AID 1224889). Note: nearly all actives have a fitted effect of over 50% in size. Note: potency is the fitted concentration of half-maximal effect. Put shortly: as §3
Assay [10] in a line: A CellTox Green Cytotoxicity Assay to monitor cytotoxicity in HepG2 cells - 8 hour (AID 1224890). Note: nearly all actives have a fitted effect of over 45% in size. Note: potency is the fitted concentration of half-maximal effect. Put shortly: as §2

Values joined by “and” are separate entries in the source; they are usually repeats but may differ in a detail not shown here. Equal values may be shown once. Results filed as inconclusive are left out. Some compounds were tested as several samples or in several runs, with calls that do not always agree. Active and inactive are the calls of the source. Calls come from the whole dose curve; as a rule, active = well fitted curve in the direction sought with a large enough effect in the repeat runs; inconclusive = weak or mixed curves; inactive = no such curve, though single readings can be large; an effect the other way counts as inactive or inconclusive.

`CCOP(=S)(OCC)Oc1cc(C)nc(N(CC)CC)n1`: the Potency entry in assay [1], in assay [2], in [3], in [4], in [5] and in assay [6] was “inactive” in each case. Further, the Potency result in assay [7], in [8], in assay [9] and in assay [10] was “inactive” each time.
Take `O=c1[nH]c(Cl)c(Cl)cc1Cl`: the Potency result in assay [1], in [2], in [3], in assay [4], in [5] and in assay [6] was “inactive” each time. Besides, the Potency entry in [7] and in [8] was “inactive” throughout.
For `CNC(C)(C)Cc1ccccc1`, the Potency entry in assay [1], in assay [2], in assay [3], in assay [4], in assay [5] and in assay [6] was “inactive” each time. Also, the Potency entry in assay [7], in assay [8] and in assay [9] was “inactive” each time.
On to `CSC1=N[C@@](C)(c2ccccc2)C(=O)N1Nc1ccccc1`, for which the Potency result in assay [1], in assay [2], in [3], in [4], in [5] and in assay [6] was “inactive” in each case. For the same molecule, the Potency result in [7], in [8], in assay [9] and in assay [10] was “inactive” each time.
Take `N#CSCc1ccccc1`: the Potency entry in assay [1], in assay [2], in assay [3], in assay [4], in assay [5] and in assay [6] was “inactive” each time. Also, the Potency result in assay [7], in assay [8] and in assay [9] was “inactive” in each case.
Consider `CC(C)=CC1C(C(=O)OC(C#N)c2cccc(Oc3ccccc3)c2)C1(C)C` (stereo not given), for which the Potency entry in assay [1], in assay [2], in [3], in [4], in assay [5] and in [6] was “inactive” each time. The Potency entry in assay [7], in assay [8] and in assay [9] was “inactive” throughout.
With `CN(C)C(=S)SSC(=S)N(C)C`, the Potency is 4.83 µM (active) and 1.23 µM (active) and 213 nM (active) in [1]; 309 nM (active) and 134 nM (active) in assay [3]; 49 µM (active) and inactive in [4]; 48.3 µM (active) and 1.74 µM (active) and 2.68 µM (active) in assay [5]; 272 nM (active) and 195 nM (active) and 21.3 µM (active) in assay [6]; 43 µM (active) and 27.5 µM (active) in [7]. Moreover, in [8], the Potency was 43 µM (active) and 38.9 µM (active). Besides, the Potency result in assay [2] and in assay [9] was “inactive” throughout.
Consider `ClC1=C(Cl)[C@]2(Cl)[C@@H]3[C@H]4C[C@H]([C@@H]5O[C@H]45)[C@@H]3[C@@]1(Cl)C2(Cl)Cl`, for which the Potency entry in assay [1], in [2], in assay [3], in assay [4], in assay [5] and in assay [6] was “inactive” throughout. Further, the Potency result in [7], in assay [8] and in assay [9] was “inactive” throughout.
For the molecule `OCC(Br)CBr` (stereo not given), the Potency entry in assay [1], in [2], in assay [3], in assay [4], in [5] and in assay [6] was “inactive” throughout. The Potency result in assay [7], in [8], in assay [9] and in assay [10] was “inactive” throughout.
Regarding `CCCCCON=O`, the Potency entry in assay [1], in [2], in [3], in assay [4], in [5] and in assay [6] was “inactive” each time. The Potency result in assay [7], in assay [8], in [9] and in assay [10] was “inactive” throughout.
As to `CC(=O)[O-].CC(=O)[O-].[Co+2]`, the Potency entry in [1], in [2], in [3], in [4], in assay [5] and in assay [6] was “inactive” each time. Besides, the Potency entry in [7], in assay [8], in assay [9] and in assay [10] was “inactive” in each case.
For `CSC(C)(C)/C=N/O`, the Potency result in [1], in assay [2], in assay [3], in assay [4], in assay [5] and in [6] was “inactive” throughout. The Potency entry in [7], in assay [8] and in [9] was “inactive” each time.
Turning to `C=CC(=O)[O][Sn]([CH2]CCC)([CH2]CCC)[CH2]CCC`, the Potency in assay [1] is 3.47 µM (active); in assay [3], 692 nM (active); in assay [4] it was 21.9 µM (active); in assay [5] it was 549 nM (active); in assay [6] it was 436 nM (active); in [7] it was 871 nM (active). Moreover, the Potency in assay [8] is 24.5 µM (active); in assay [10] it was 0.977 µM (active). Also, the Potency entry in [2] and in assay [9] was “inactive” each time.
Consider `C=CC(=C)C`, for which the Potency result in [1], in [2], in assay [3], in assay [4], in assay [5] and in [6] was “inactive” in each case. Moreover, the Potency entry in assay [7], in assay [8], in [9] and in [10] was “inactive” in each case.
Consider `c1cc[n+]2c(c1)-c1cccc[n+]1CC2`, for which the Potency entry in assay [1], in [2], in assay [3], in assay [4], in assay [5] and in assay [6] was “inactive” in each case. For the same molecule, the Potency entry in assay [7], in assay [8], in [9] and in assay [10] was “inactive” in each case.
Turning to `CC(C)C(Br)C(=O)NC(N)=O` (stereo not given), the Potency result in [1], in assay [2], in assay [3], in [4], in [5] and in assay [6] was “inactive” each time. Moreover, the Potency result in assay [7], in assay [8] and in [9] was “inactive” each time.
As for `ClC1(Cl)C2(Cl)C3(Cl)C4(Cl)C(Cl)(Cl)C5(Cl)C3(Cl)C1(Cl)C5(Cl)C24Cl` (stereo not given), the Potency result in [1], in assay [2], in [3], in [4], in assay [5] and in assay [6] was “inactive” in each case. The Potency entry in [7], in assay [8], in assay [9] and in assay [10] was “inactive” in each case.
In the case of `CCC(C)Nc1c([N+](=O)[O-])cc(C(C)(C)C)cc1[N+](=O)[O-]` (stereo not given), the Potency entry in [1], in assay [2], in assay [3], in [4], in assay [5] and in [6] was “inactive” in each case. For the same molecule, the Potency result in assay [8] and in [9] was “inactive” throughout.
In the case of `CC(C)C(Nc1ccc(C(F)(F)F)cc1Cl)C(=O)OC(C#N)c1cccc(Oc2ccccc2)c1` (stereo not given), the Potency entry in assay [1], in assay [2], in assay [3], in [4], in [5] and in assay [6] was “inactive” each time. The Potency entry in [8] and in [9] was “inactive” throughout.
For the molecule `O=C1C(Cl)=C(Cl)C(=O)C(Cl)=C1Cl`, the Potency was 21.8 µM (active) and 21.9 µM (active) in [1]; 21.8 µM (active) and 19.5 µM (active) in assay [3]; 24.5 µM (active) and 21.9 µM (active) in assay [6]; 21800 nM (active) in assay [7]; 9.74 µM (active) and 12.3 µM (active) in assay [9]; 21.9 µM (active) in [10]. Besides, the Potency result in [2], in assay [4] and in assay [8] was “inactive” throughout.
As for `CCC(C)c1cccc(C(C)CC)c1O` (stereo not given), the Potency is 30.9 µM (active) in assay [1], 19500 nM (active) in assay [3] and 19.5 µM (active) in assay [10]. Also, the Potency result in assay [2], in assay [4], in assay [5], in assay [6], in assay [7] and in [9] was “inactive” each time.
Consider `CCC1COC(Cn2cncn2)(c2ccc(Cl)cc2Cl)O1` (stereo not given), for which the Potency result in assay [1], in assay [2], in [3], in [4], in assay [5] and in assay [7] was “inactive” each time. Also, the Potency entry in assay [8] and in assay [10] was “inactive” each time.
Turning to `Cc1ccc(C)c2ccccc12`, the Potency in [1] is 38.9 µM (active). Besides, the Potency entry in assay [2], in assay [3], in [4], in [5], in assay [6] and in [9] was “inactive” in each case.
